These results are taken from the supplement of paper PMC8007513.

Counter-ions that a name gives are not always drawn. ± gives the standard error. Hit rate of the full screen: of about 1,300 compounds, about 130 (10%) showed an effect of 50% or more. This excerpt belongs to a sample that is enriched for strong results.

For this experiment, the system named is Trichoderma virens ATCC 9645. Nature of the experiment: growth yield (OD600) with compound + IPBC relative to untreated control; higher = less growth inhibition. Conditions: compound concentration: 100 uM, IPBC concentration: 200 ng/ml. Summed up:
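Plates were read for OD600 at 40 h and 72 h after Trichoderma virens ATCC 9645 spores (15,000 spores ml^−1 in potato dextrose broth) were grown at 30 °C with library compounds at 100 μM final, with or without a biocide at 200 ng ml^−1. Growth is stated relative to the control with neither agent, as the mean of duplicate screens.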

Consider `CC(C)(C)NC[C@H](O)COc1ccccc1C1CCCC1` [Penbutolol sulfate] + CCCCNC(=O)OCC#CI [3-iodo-2-propynyl butylcarbamate (IPBC)], for which the growth yield by setting is: (40 h) 74.8 ± 6.2%; (72 h) 91.56 ± 0.73%.

With `O=C1CCC(N2C(=O)c3ccccc3C2=O)C(=O)N1` (stereo not drawn) [Thalidomide] + CCCCNC(=O)OCC#CI [3-iodo-2-propynyl butylcarbamate (IPBC)], the growth yield is 95.3 ± 3.2% (40 h) and 101 ± 4.4% (72 h).

For `COc1ccccc1OCC(O)CN1CCN(CC(=O)Nc2c(C)cccc2C)CC1` (stereo not drawn) [Ranolazine] + CCCCNC(=O)OCC#CI [3-iodo-2-propynyl butylcarbamate (IPBC)], the growth yield is, setting by setting: (40 h) 89.7 ± 2.4%; (72 h) 94.2 ± 2.7%.

In the case of `Cc1cccc(C)c1NC(=O)CN1CCN(CCCC(c2ccc(F)cc2)c2ccc(F)cc2)CC1` [Lidoflazine] + CCCCNC(=O)OCC#CI [3-iodo-2-propynyl butylcarbamate (IPBC)], the growth yield runs as follows: (40 h) 10.3 ± 1.1%; (72 h) 78.6 ± 7.7%.

In the case of `O=C1NCN(c2ccccc2)C12CCN(CCCC(c1ccc(F)cc1)c1ccc(F)cc1)CC2` [Fluspirilen] + CCCCNC(=O)OCC#CI [3-iodo-2-propynyl butylcarbamate (IPBC)], the growth yield came out at 99.4 ± 6.3% (40 h) and 118 ± 4.2% (72 h).

As to `CO/N=C1\CN(c2nc3c(cc2F)c(=O)c(C(=O)O)cn3C2CC2)CC1CN` (stereo not drawn) [Gemifloxacin mesylate] + CCCCNC(=O)OCC#CI [3-iodo-2-propynyl butylcarbamate (IPBC)], the growth yield is, setting by setting: (40 h) 103 ± 17%; (72 h) 104 ± 11%.

Regarding `CNCC(O)c1ccc(OC(=O)C(C)(C)C)c(OC(=O)C(C)(C)C)c1` (stereo not drawn) [Dipivefrin hydrochloride] + CCCCNC(=O)OCC#CI [3-iodo-2-propynyl butylcarbamate (IPBC)], the growth yield (40 h) stood at 79.4 ± 1.3% and the growth yield (72 h) amounted to 88.83 ± 0.1%.

Take `C[C@]12CCC(=O)C(O)=C1CC[C@@H]1[C@@H]2CC[C@]2(C)C(=O)CC[C@@H]12` [Formestane] + CCCCNC(=O)OCC#CI [3-iodo-2-propynyl butylcarbamate (IPBC)]: the growth yield stood at 71.5 ± 3.8% (40 h) and 91.2 ± 1.1% (72 h).

Take `N[C@@H]1CONC1=O` [D-cycloserine] + CCCCNC(=O)OCC#CI [3-iodo-2-propynyl butylcarbamate (IPBC)]: the growth yield by setting is: (40 h) 86.2 ± 1.1%; (72 h) 90.3 ± 1.8%.

Consider `COc1ccc2[nH]cc(CCNC(C)=O)c2c1` [Melatonin] + CCCCNC(=O)OCC#CI [3-iodo-2-propynyl butylcarbamate (IPBC)], for which the growth yield is, setting by setting: (40 h) 82.9 ± 4.1%; (72 h) 92.3 ± 4%.

As to `CCCCCNC(=N)N/N=C/c1c[nH]c2ccc(OC)cc12` [Tegaserod maleate] + CCCCNC(=O)OCC#CI [3-iodo-2-propynyl butylcarbamate (IPBC)], the growth yield runs as follows: (40 h) 5.4%; (72 h) 5.24 ± 0.21%.

On to `CC(C)(C)NCC(O)COc1cccc2c1CC(O)C(O)C2` (stereo not drawn) [Nadolol] + CCCCNC(=O)OCC#CI [3-iodo-2-propynyl butylcarbamate (IPBC)], for which the growth yield turned out to be 102 ± 19% (40 h) and 100 ± 10% (72 h).

Turning to `c1ccc2[nH]c(-c3cscn3)nc2c1` [Tiabendazole] + CCCCNC(=O)OCC#CI [3-iodo-2-propynyl butylcarbamate (IPBC)], the growth yield runs as follows: (40 h) 4.7652 ± 1.4e-15%; (72 h) 3.3561 ± 1.3e-15%.

On to `CN1CCN(CCCN2c3ccccc3Sc3ccc(Cl)cc32)CC1` [Prochlorperazine dimaleate] + CCCCNC(=O)OCC#CI [3-iodo-2-propynyl butylcarbamate (IPBC)], for which the growth yield by setting is: (40 h) 3.18%; (72 h) 2.73 ± 0.21%.

In the case of `O=c1n(CCCN2CCN(c3cccc(Cl)c3)CC2)nc2ccccn12` [Trazodone hydrochloride] + CCCCNC(=O)OCC#CI [3-iodo-2-propynyl butylcarbamate (IPBC)], the growth yield by setting is: (40 h) 51 ± 1.1%; (72 h) 86.1 ± 0.94%.

As for `OCCN1CCN(CCCN2c3ccccc3C=Cc3ccccc32)CC1` [Opipramol dihydrochloride] + CCCCNC(=O)OCC#CI [3-iodo-2-propynyl butylcarbamate (IPBC)], the growth yield (40 h) stood at 69.57 ± 0.64% and the growth yield (72 h) was determined as 92.4 ± 3%.

For `CN(C)CCCN1c2ccccc2Sc2ccc(Cl)cc21` [Chlorpromazine hydrochloride] + CCCCNC(=O)OCC#CI [3-iodo-2-propynyl butylcarbamate (IPBC)], the growth yield was 52.4 ± 4.1% (40 h) and 87.2 ± 2.2% (72 h).

For the molecule `OCCN1CCN(CCCN2c3ccccc3Sc3ccc(Cl)cc32)CC1` [Perphenazine] + CCCCNC(=O)OCC#CI [3-iodo-2-propynyl butylcarbamate (IPBC)], the growth yield runs as follows: (40 h) 4.29 ± 0.48%; (72 h) 2.94 ± 0.42%.

Turning to `CSc1ccc2c(c1)N(CCC1CCCCN1C)c1ccccc1S2` (stereo not drawn) [Thioridazine hydrochloride] + CCCCNC(=O)OCC#CI [3-iodo-2-propynyl butylcarbamate (IPBC)], the growth yield (40 h) was determined as 3.81 ± 0.64% and the growth yield (72 h) came to 2.94 ± 0.21%.

Take `CN1CCN(CCCN2c3ccccc3Sc3ccc(S(=O)(=O)N(C)C)cc32)CC1` [Thioproperazine dimesylate] + CCCCNC(=O)OCC#CI [3-iodo-2-propynyl butylcarbamate (IPBC)]: the growth yield is, setting by setting: (40 h) 37.8 ± 0.95%; (72 h) 97.1 ± 5%.

`COc1ccc2c(c1)N(C[C@H](C)CN(C)C)c1ccccc1S2` [Methotrimeprazine maleat salt] + CCCCNC(=O)OCC#CI [3-iodo-2-propynyl butylcarbamate (IPBC)]: the growth yield amounted to 76.4 ± 1.4% (40 h) and 92.61 ± 0.32% (72 h).

For `CC(CN(C)C)CN1c2ccccc2Sc2ccccc21` (stereo not drawn) [Trimeprazine tartrate] + CCCCNC(=O)OCC#CI [3-iodo-2-propynyl butylcarbamate (IPBC)], the growth yield turned out to be 71.5 ± 3.8% (40 h) and 92 ± 3.9% (72 h).

Regarding `CN1CCCCC1CCN1c2ccccc2Sc2ccc([S+](C)[O-])cc21` (stereo not drawn) [Mesoridazine besylate] + CCCCNC(=O)OCC#CI [3-iodo-2-propynyl butylcarbamate (IPBC)], the growth yield runs as follows: (40 h) 72.6 ± 2.4%; (72 h) 89.25 ± 0.52%.

With `CN(C)CCCN1c2ccccc2CCc2ccc(Cl)cc21` [Clomipramine hydrochloride] + CCCCNC(=O)OCC#CI [3-iodo-2-propynyl butylcarbamate (IPBC)], the growth yield came out at 59.6 ± 1.4% (40 h) and 93.2 ± 2% (72 h).

Regarding `CN1CCC[C@@H]1CCO[C@](C)(c1ccccc1)c1ccc(Cl)cc1` [Clemastine fumarate] + CCCCNC(=O)OCC#CI [3-iodo-2-propynyl butylcarbamate (IPBC)], the growth yield runs as follows: (40 h) 53.2 ± 1.8%; (72 h) 92.4 ± 0.94%.

As for `CCCCC[C@H](O)/C=C/[C@H]1[C@H](O)CC(=O)[C@@H]1CCCCCCC(=O)O` [Alprostadil] + CCCCNC(=O)OCC#CI [3-iodo-2-propynyl butylcarbamate (IPBC)], the growth yield runs as follows: (40 h) 108 ± 3.3%; (72 h) 107 ± 2.8%.

Take `Cc1ncc([N+](=O)[O-])n1CC(C)O` (stereo not drawn) [Secnidazole] + CCCCNC(=O)OCC#CI [3-iodo-2-propynyl butylcarbamate (IPBC)]: the growth yield by setting is: (40 h) 95.9 ± 13%; (72 h) 94.5 ± 9.8%.

As for `N=C(N)NC(=O)Cc1c(Cl)cccc1Cl` [Guanfacine hydrochloride] + CCCCNC(=O)OCC#CI [3-iodo-2-propynyl butylcarbamate (IPBC)], the growth yield runs as follows: (40 h) 79.9 ± 4.3%; (72 h) 90.7 ± 3.7%.

As for `O=C1[C@H]2CCCC[C@H]2C(=O)N1CCCCN1CCN(c2nsc3ccccc23)CC1` [Perospirone] + CCCCNC(=O)OCC#CI [3-iodo-2-propynyl butylcarbamate (IPBC)], the growth yield (40 h) is 79.4 ± 0.95% and the growth yield (72 h) came to 88.41 ± 0.32%.

As to `C[C@@H]1C[C@H]2[C@@H]3C[C@H](F)C4=CC(=O)C=C[C@]4(C)[C@@]3(F)[C@@H](O)C[C@]2(C)[C@@]1(O)C(=O)COC(=O)C(C)(C)C` [Flumethasone pivalate] + CCCCNC(=O)OCC#CI [3-iodo-2-propynyl butylcarbamate (IPBC)], the growth yield is, setting by setting: (40 h) 90.9 ± 2.5%; (72 h) 90.3 ± 2%.

Regarding `CN(CCCN1c2ccccc2CCc2ccccc21)CC(=O)c1ccc(Cl)cc1` [Lofepramine] + CCCCNC(=O)OCC#CI [3-iodo-2-propynyl butylcarbamate (IPBC)], the growth yield (40 h) stood at 78.31 ± 0.48% and the growth yield (72 h) stood at 91.7 ± 1.3%.

For `CCN[C@H]1CN(CCCOC)S(=O)(=O)c2sc(S(N)(=O)=O)cc21` [Brinzolamide] + CCCCNC(=O)OCC#CI [3-iodo-2-propynyl butylcarbamate (IPBC)], the growth yield amounted to 76.1 ± 0.79% (40 h) and 86.31 ± 0.32% (72 h).

Take `CC(N/C(=N\C#N)Nc1ccncc1)C(C)(C)C` (stereo not drawn) [Pinacidil] + CCCCNC(=O)OCC#CI [3-iodo-2-propynyl butylcarbamate (IPBC)]: the growth yield is, setting by setting: (40 h) 97.7 ± 5.9%; (72 h) 102 ± 2.9%.

As for `CCCCc1cc2ccccc2c(OCCN(C)C)n1` [Dimethisoquin hydrochloride] + CCCCNC(=O)OCC#CI [3-iodo-2-propynyl butylcarbamate (IPBC)], the growth yield runs as follows: (40 h) 52.1 ± 0.64%; (72 h) 82.64 ± 0.42%.

Turning to `CC(C)c1nc(CN(C)C(=O)N[C@H](C(=O)N[C@@H](Cc2ccccc2)C[C@H](O)[C@H](Cc2ccccc2)NC(=O)OCc2cncs2)C(C)C)cs1` [Ritonavir] + CCCCNC(=O)OCC#CI [3-iodo-2-propynyl butylcarbamate (IPBC)], the growth yield came to 119 ± 1.6% (40 h) and 119 ± 1.5% (72 h).

For the molecule `O=C(O)CCC(=O)c1ccc(-c2ccccc2)cc1` [Fenbufen] + CCCCNC(=O)OCC#CI [3-iodo-2-propynyl butylcarbamate (IPBC)], the growth yield (40 h) came to 71.5 ± 2.9% and the growth yield (72 h) is 92.2 ± 1.8%.

Consider `CCC[C@@H]1C[C@@H](C(=O)N[C@@H]([C@H]2O[C@H](SC)[C@H](O)[C@@H](O)[C@H]2O)[C@@H](C)O)N(C)C1` [Lincomycin hydrochloride] + CCCCNC(=O)OCC#CI [3-iodo-2-propynyl butylcarbamate (IPBC)], for which the growth yield was 85.8 ± 3.5% (40 h) and 94.6 ± 2.3% (72 h).

Consider `COCC1=C(C(=O)OC(C)OC(=O)OC(C)C)N2C(=O)[C@@H](NC(=O)/C(=N\OC)c3csc(N)n3)[C@H]2SC1` (stereo partly drawn) [Cefpodoxime proxetil] + CCCCNC(=O)OCC#CI [3-iodo-2-propynyl butylcarbamate (IPBC)], for which the growth yield by setting is: (40 h) 121 ± 3.5%; (72 h) 113.6 ± 0.94%.

For `Nc1cc(N2CCCCC2)nc(N)[n+]1[O-]` [Minoxidil] + CCCCNC(=O)OCC#CI [3-iodo-2-propynyl butylcarbamate (IPBC)], the growth yield (40 h) turned out to be 90.1 ± 2.1% and the growth yield (72 h) stood at 93.5 ± 1.7%.
